# Measured values: PubChem BioAssay AID2685 (National Center for Advancing Translational Sciences (NCATS), 2010)
# The whole screen tested about 320,000 compounds, of which about 2,100 (0.66%) were called active. Roughly 53% stayed inconclusive and do not appear here. Calls come from the whole dose curve; as a rule, active = well fitted inhibition curve with a large enough effect in the signal ratio, with a control signal flat (not every such curve was filed as active); inconclusive = small, poorly fitted or top-dose-only effect, or effect the other way, or a change in a side signal; inactive = flat fitted curve, though single readings scatter; the % refers to the signal ratio. The full list was thinned out, with actives kept by preference. Where a SMILES comes first, the peptide text is derived from it. [ ]: non-standard residue; d: D form. The star is where a group is joined. ξ: configuration not given here. ξF = NC(Cc1ccccc1)C(=O)O; Cbz = O=C(OCc1ccccc1)*
# Test: qHTS Assay for Lipid Storage Modulators in Drosophila S3 Cells;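 for cell number change: cells counted by Cell Tracker Red CMTPX staining in the red channel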
# Conditions: BODIPY lipid droplet fluorescence, 18-24 h, cells fed with added oleic acid; cell number change: measured here: cell count max response; series mostly up to 46.1 µM
# Summary of the method: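 Laser-scanning cytometry quantifies lipid droplet accumulation (500–530 nm total intensity; droplet/cell object ratio) in oleic acid-fed (400 uM added) Drosophila S3 cells treated with a concentration series. 20 uM Triacsin C defined 100% inhibition.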
# Potency is the fitted concentration of half-maximal effect.
SMILES,Potency,cell number change
O=C(NC(=S)NNC(=O)c1ccco1)c1ccc(F)cc1,18.4 µM (active),4.58%
CC(C)CC(=O)Nc1cccc(-c2nc3ncccc3o2)c1,inactive,-6.34%
O=C(O)c1ccc(-c2nc(-c3ccccc3)c(-c3cccs3)[nH]2)cc1,inactive,16.3%
CCn1c(CSc2nc3ccccc3s2)nnc1SCC(=O)c1ccc(O)cc1O,inactive,-7.44%
CC1CCN(S(=O)(=O)c2ccc(NC(=O)c3ccco3)cc2)CC1,16.4 µM (active),-3.17%
CCCN(CCC)Cc1c(C(=O)N/N=C/C(C)=C\c2ccco2)nnn1-c1nonc1N,11.6 µM (active),-11.1%
CCOC(=O)c1c(S(=O)(=O)NCC(=O)Nc2ccc(OC)cc2)c(C)n(C)c1C,inactive,–
CCOC(=O)CSc1nc(C)cc(C)n1,23.1 µM (active),4.86%
COc1ccc(C(=O)N/C(=C\c2cn(C)c3ccccc23)C(=O)N2CCOCC2)cc1,inactive,8.73%
CC(C)Sc1nnc([C@@H]2CCCN2C(=O)OC(C)(C)C)o1,32.6 µM (active),-3.74%
O=C(CSc1nc2ccccc2[nH]1)N1CCCCC1,inactive,1.09%
CCCNc1nc2c(c(=O)n(C)c(=O)n2C)n1CCCc1ccccc1,inactive,-29.8%
CCN(CC)CCCN1C(=O)C2C(C(=O)Nc3ccc(C(C)C)cc3)C3C=CC2(O3)C1C(=O)NC1CCCCC1 (stereo not drawn),16.4 µM (active),8.06%
CCOC(=O)COc1ccc(Br)cc1/C=C\c1[nH]c(=O)[nH]c(=O)c1[N+](=O)[O-],20.6 µM (active),-21.8%
CC(=O)Nc1ccc(C(=O)/C=C/c2ccco2)cc1,inactive,-0.499%
COc1ccc(S(=O)(=O)c2c(O)c3ccc(C(=O)Nc4ccc(F)cc4)cc3[nH]c2=O)cc1,inactive,-7.08%
CCOC(=O)C1CCN(CC(=O)Nc2c(C(=O)OC)n(C)c3cccc(C)c23)CC1,inactive,-3.82%
COc1ccc(CC(=O)OCC(=O)N2CCCc3ccccc32)cc1,inactive,-4.06%
CCCCC[n+]1ccn(C2=C([O-])c3ccccc3C(=O)/C2=N\S(=O)(=O)c2ccc(Br)cc2)c1,inactive,–
COc1cc(NC(=O)CCc2nnc3ccc(N4CCN(C)CC4)nn23)cc(OC)c1,inactive,-14.7%
COc1ccc(NC(=O)CCNC(=O)c2ccc([N+](=O)[O-])cc2)cc1S(=O)(=O)N1CCOCC1,inactive,-1.49%

SMILES,Potency,cell number change
CC(=O)CSc1cc(-c2ccccc2)nc2ncnn12,inactive,-21.4%
COc1cccc(CNC(=O)COc2cc3c(c4oc(=O)cc(C)c24)CCC(C)(C)O3)c1,1.3 µM (active),-18.8%
CCOC(=O)CNC(=O)C(Cc1ccccc1)NC(=O)OCc1ccccc1 (stereo not drawn) (Cbz-[ξF]-Gly-OEt),inactive,–
Cc1cc(=O)oc2cc(OCC(=O)OCC(=O)Nc3ccc(C(N)=O)cc3)ccc12,inactive,4.9%
CCOc1ncccc1C(=O)OCC(=O)Nc1cc(S(=O)(=O)N(CC)CC)ccc1C,inactive,-5.2%
CCCCn1c(CNC(=O)C(C)(C)C)nc2ccccc21,inactive,-1.23%
CCOC(=O)/C(=N/Nc1ccc(OC)cc1)N1CCCc2ccccc21,inactive,-4.8%
CC(=O)N(/N=C1\Sc2ccccc2C1=O)c1ccccc1,inactive,-6.02%
O=C1Cc2ccccc2N1c1ccccc1,inactive,11.5%
CCOC(=O)c1cccc(NC(=O)C(NS(=O)(=O)c2ccc3c(c2)CCN3C(C)=O)C(C)C)c1 (stereo not drawn),inactive,9.06%
CC(=O)Nc1ccc(S(=O)(=O)NC(C)c2nc(-c3ccccc3)no2)cc1 (stereo not drawn),inactive,16.2%
O=C(NP(=O)(N1CCCC1)N1CCCC1)C1=C(N2CCOCC2)/C(=C/c2cccc([N+](=O)[O-])c2)CC1,inactive,–
O=C(Nc1ccc(F)c(F)c1)c1ccc2c(c1)OCO2,inactive,-8.99%
CC1Sc2ccc(S(=O)(=O)N3CCC(C(=O)Nc4ccc(Cl)cc4)CC3)cc2NC1=O (stereo not drawn),inactive,7.08%
CCC(C(=O)NCc1ccco1)N(C(=O)CNS(=O)(=O)c1ccc(C)cc1)c1ccccc1OC (stereo not drawn),inactive,-11.8%
O=C(Cc1ccccc1)NNS(=O)(=O)c1ccc([N+](=O)[O-])cc1,1.46 µM (active),0.088%
O=C1c2ccccc2C(=O)C1c1ccccc1,inactive,3.81%
CCN(CC(=O)Nc1ccc(OC)cc1)C(=O)CCS(=O)(=O)c1ccc(C)cc1,inactive,4.09%
CCC(C)NC(=O)CC(NS(=O)(=O)c1ccc(NC(C)=O)cc1)C(C)C (stereo not drawn),inactive,10.4%
Cc1ccccc1Nc1nnc(SCC(=O)Nc2ccccc2[N+](=O)[O-])s1,inactive,-4.61%
CC1=C(C(=O)NC2CCCc3c2cnn3-c2cc(F)cc(F)c2)OCCO1 (stereo not drawn),inactive,4.32%

SMILES,Potency,cell number change
CCCCn1c(CN2CCN(c3cccc(Cl)c3)CC2)nc2c1c(=O)n(C)c(=O)n2C,inactive,–
CCOC(=O)C1CCCCN1Cc1cc(Cl)ccc1O (stereo not drawn),inactive,-14.7%
O=C(CN1CCCc2ccccc21)NC(=O)NCc1ccco1,inactive,15.9%
CC(=O)C1=C(O)C(=O)N(CCc2c[nH]c3ccccc23)C1c1ccc(O)cc1 (stereo not drawn),inactive,-2.81%
Cc1ccc(CNC(=O)CSc2nccn(-c3ccc(C)c(F)c3)c2=O)cc1,14.6 µM (active),-20%
COC(=O)CN1C(=O)N/C(=C/c2ccc(OC)cc2)C1=O,inactive,-7.72%
Cc1ccc(-n2ncc3c2CC(C)(C)CC3NC(=O)CCn2cncn2)cc1 (stereo not drawn),inactive,-18.7%
CC(=O)N/C(=C\c1ccccc1)C(=O)OCC(=O)N(C)C1CCCCC1,inactive,11.6%
CCC(=O)Nc1c2c(nn1-c1ccccc1)CSC2,inactive,19%
N/C(=N\OC(=O)c1cccc2ccccc12)c1cccnc1,inactive,18.1%
COc1ccc(-c2onc3ccc(Cl)cc23)cc1,inactive,–
COc1ccc(N(C(=O)CNC(=O)c2cccs2)C(C(=O)NCC2CCCO2)c2ccccc2)c(OC)c1 (stereo not drawn),inactive,5.71%
CC(=O)c1ccc(NC(=S)N2CCC(Cc3ccccc3)CC2)cc1,inactive,-2.62%
CNC(=O)C1CC(=O)N(c2ccc(F)c(Cl)c2)C1 (stereo not drawn),inactive,9.35%
CCC(=O)Nc1ccccc1C(=O)N1CCCC1,inactive,13.5%
C/C(=C\c1ccco1)C1Nc2cccc3cccc(c23)N1,18.4 µM (active),-14.8%
O=C(O)c1cccc2c1C(=O)c1ccc(-c3ccc(F)cc3F)cc1S2(=O)=O,inactive,1.93%
CCOC(=O)c1cc(NC(=O)CN2CCCC2)cc(C(=O)OCC)c1,2.31 µM (active),-1.35%
O=C(Nc1ccc(C2CC2(Cl)Cl)cc1)c1ccccc1Br (stereo not drawn),inactive,13.5%
C[N+]1(C)CC2([N+](=O)[O-])CC=C(Oc3ccccc3)C([N+](=O)[O-])(C2)C1 (stereo not drawn),inactive,-16.8%
